# Compounds without any hit were thinned out: in the full panel of roughly 83,000, 20% have a hit.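 Step 1: grow cells in 96-well plates. Step 2: add test compound at a single concentration. Step 3: incubate 48 h. Step 4: record percent growth.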 The source made the active and inactive calls. The calls were made as follows: active = growth percent below 10; inactive = the rest.
# Tested on: SF-268 CNS
# Experiment: NCI-60 one-dose screen, 48 h (100 = growth as untreated, 0 = no growth, -100 = all killed)
# Conditions: 10 µM unless noted
row,Compound,growth
1,CCN(CC)S(=O)(=O)c1ccc(-c2nc(C(Cl)Cl)nc3cc(-c4ccc(F)cc4)nn23)cc1,48.5% (inactive)
2,C/C(=N/N)c1nnn(-c2ccc(Br)cc2)c1C,97.8% (inactive)
3,CC1=C(C)C(=O)C(Nc2cccc(C)c2)=C(Br)C1=O,100% (inactive)
4,Cc1ccc(C(=O)Nc2ccc(CNCCN3CCNCC3)c(C(F)(F)F)c2)cc1C#Cc1cnc2cccnn12,-14.2% (active)

# Tested on: SF-295 CNS
# Experiment: as above
# Conditions: 10 µM unless noted
row,Compound,growth
1,C#C[C@]1(O)CC[C@H]2[C@@H]3CC=C4c5sc(Nc6cc(C)cc(C)c6)nc5CC[C@]4(C)[C@H]3CC[C@@]21C,-71.7% (active)
2,CCCC[n+]1ccc(SCC(=O)n2ccc3ccccc32)c2ccccc21,96.5% (inactive)
3,CC(C)(C)c1cc(NC(=O)Nc2ccc(-c3cn4c5c(sc4n3)CCc3cn(CCCN4CCCCC4)cc3-5)cc2)no1,-53.6% (active)
4,CCCCCCNC(=O)Oc1ccc(/C(=C(/C)c2ccc(OC)cc2)c2ccc(OCCN3CCCCCC3)cc2)cc1,-41.3% (active)
5,Cn1cc(-c2cc3ncnc(Nc4ccc(CC(=O)Nc5nc(C(C)(C)C)cs5)cc4)c3s2)cn1,69.6% (inactive)
6,O=C(CCCCCC/C=C\c1csc(Br)n1)NO,95.4% (inactive)
7,COc1ccc(C(=O)c2c(N)c(C#N)cn2-c2ccc(Cl)cc2Cl)cc1,98.8% (inactive)
8,Cc1ccc2c(n1)C(=O)C(Cl)=C(Nc1cccc(C(F)(F)F)c1)C2=O,110% (inactive)
9,O=C1[C@H]2Cc3c([nH]c4ccccc34)[C@H](c3ccc(Cl)cc3)N2C(=O)CN1C1CCN(CC2CCCCC2)CC1,97.4% (inactive)

# Reference: PubChem BioAssay (NCI)
